This is a sample that favours compounds with a hit; in the whole collection about 3.4% have one here.
FBW7 activator: activators of human E3 ligase FBW7. normalized activity (activation), % at 26.1 µM. AlphaScreen FBW7–phospho-cyclin E peptide binding, activator screen. Q969H0. 0.13% of 650,000 active; in the data active = normalized activity above about 1.9%;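 note: purified mutant Fbw7 with reduced substrate affinity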
TEAD-YAP block: TEAD-YAP interaction inhibition | HEK-TIYL cells, TEAD-Gal4/YAP UAS-luciferase luminescence | inhibition, % at 9.12 µM | 1.4% of 640,000 active; in the data active = inhibition above about 32%;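 note: 0% = median of test compound wells and 100% = reference inhibitor wells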
MITF inh: human MITF inhibition, primary screen; O75030; AlphaScreen MITF homodimerization, bead proximity signal; inhibition, % at 2.6 µM; 0.91% of 650,000 active; in the data active = inhibition above about 50%;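 note: 0% = vehicle wells with protein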
GPR151 activ: human GPR151 activation; Q8TDV0; PathHunter beta-arrestin GPR151 cells, luminescence; activation, % at 11.2 µM; 1% of 650,000 active; AID 1508602; in the data active = activation above about 4.9%;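 note: 0% = median of compound wells and 100% = cells with positive control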
Target sequence (Q8TDV0 whole entry, looked up): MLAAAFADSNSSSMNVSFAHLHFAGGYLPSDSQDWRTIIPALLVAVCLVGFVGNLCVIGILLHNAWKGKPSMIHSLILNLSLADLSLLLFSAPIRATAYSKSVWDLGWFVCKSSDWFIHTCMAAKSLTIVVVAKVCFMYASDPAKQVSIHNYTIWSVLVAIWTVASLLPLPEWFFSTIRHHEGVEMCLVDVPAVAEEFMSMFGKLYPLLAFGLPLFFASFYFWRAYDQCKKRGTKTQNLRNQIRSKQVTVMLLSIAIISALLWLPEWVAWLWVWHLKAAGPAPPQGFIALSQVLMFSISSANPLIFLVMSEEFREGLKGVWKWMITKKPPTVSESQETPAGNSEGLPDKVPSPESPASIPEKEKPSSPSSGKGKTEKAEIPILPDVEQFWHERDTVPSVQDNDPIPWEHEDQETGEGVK
GPR151 conf act: human GPR151 activation, confirmation screen. shares compounds with GPR151 activ. GPR151 PathHunter beta-arrestin cells, luminescence, 90 min; % of EA-reagent control over plate median. activation, % at 11.2 µM. 6,700 tested, under 10 active. AID 1508609;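 active = mean percent activation across replicates above the confirmation screen cutoff of 4.91%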
GPR119 counter: counter-screen for GPR151 activators: effect on human GPR119. AID 1508611. shares compounds with GPR151 activ. GPR119 PathHunter beta-arrestin cells, luminescence, 90 min; 0 = compound-well median, 100 = enzyme-acceptor control. 0.3% of 6,700 active. activation, % at 11.2 µM;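 active = mean percent activation in the counterscreen above 29.09%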;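 note: counterscreen on off-target GPR119 to flag nonselective hits from the GPR151 activator screen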
An asterisk follows results filed as active; . = not tested or not shown; ! = not confirmed by another sample.

SMILES	FBW7 activator	TEAD-YAP block	MITF inh	GPR151 activ	GPR151 conf act	GPR119 counter
COCCCN1C(=O)C2C(C(=O)Nc3cccc(SC)c3)C3C=CC2(O3)C1C(=O)NC1CCCCC1 (centres undefined)	0	-8	11	5.8*	0	1
CCOc1ccccc1C1NC(=O)N(C)C(C)=C1C(=O)OC (centres undefined)	0	2	5	6.0*	0	8
O=c1c2cc(Cl)ccc2[nH]c(=S)n1Cc1ccccc1Cl	0	-7	-11	0	.	.
CN(C)CCN(Cc1ccccc1)C1CCN(Cc2ccncc2)CC1	0	1	-3	0	.	.
Cn1c(=O)c([N+](=O)[O-])c(NCc2ccccc2)c2ccccc21	0	-3	11	8.1*	0	0
Cc1nccc2[nH]c(=O)c(C(=O)NCCc3ccccc3)cc12	0	9	4	7.3*	0	3
CCCCCCOC(=O)C1=C(C)NC(=O)NC1c1cccc(OC)c1OC (centres undefined)	0	7	-3	1	.	.
CCc1nnc(NC(=O)C2(c3cccc(F)c3)CCCC2)s1	0	0	8	5.2*	1	-2
O=C(COC(=O)c1ccccc1)c1ccc2ccccc2c1	0	6	0	5.4*	-1	-18
CCN=C1SC(CC(=O)Nc2cccc(C(F)(F)F)c2)C(=O)N1CC (centres undefined)	0	-5	-10	0	.	.
Cc1ccccc1OCC(=O)NNC(=O)C(F)(F)F	0	-3	-1	5.1*	0	-1
O=C(c1cc2ccccc2oc1=O)N1CCN(c2ccccc2)CC1	0	-26	9	6.3*	0	5
Cc1ccc(OCCCN2CCNCC2)c([N+](=O)[O-])c1	0	4	37	0	.	.
CC(=O)c1ccc(N2CCN(c3ncnc4c3c(-c3ccccc3)cn4-c3cccc(Cl)c3)CC2)cc1	0	5	12	0	.	.
CC(=O)Nc1ccc(OCC(O)CNC2CCCC2)cc1 (centres undefined)	0	-1	24	5.5*	1	12
COc1ccc(/C(O)=C2/C(=O)C(=O)N(CCCO)C2c2cccc(Cl)c2)cc1F (centres undefined)	0	4	1	6.8*	1	12
COc1ccccc1CN1CCC(C)CC1	0	-7	-4	0	.	.
CCCCn1c(CNC(=O)c2ccc(OC)cc2)nnc1SCC(=O)OCC	0	2	14	6.4*	1	0
O=[N+]([O-])c1cccc(Nc2nc(-c3ccccc3)cs2)c1	0	-38	22	0	.	.
CCCCOc1ccccc1C1C(C(=O)OC)=C(C)Nc2nnnn21 (centres undefined)	0	9	1	-1	.	.
COc1ccc(N2CCN(S(=O)(=O)Cc3ccccc3)CC2)cc1	0	4	-10	6.8*	-1	-12
Clc1cc(Br)ccc1OCCOCCn1ccnc1	0	-26	45	-1	.	.
COc1ccc(NC(=O)CN2CCN(S(=O)(=O)c3ccc(Cl)cc3)CC2)cc1OC	0	14	-3	1	.	.
O=C(CC(C(=O)O)N1CCOCC1)Nc1ccccc1 (centres undefined)	0	6	10	0	.	.
Cc1cc(C)cc(NC(=O)Cn2ncc3c2-c2ccccc2OC3)c1	0	0	-6	2	.	.
SMILES	FBW7 activator	TEAD-YAP block	MITF inh	GPR151 activ	GPR151 conf act	GPR119 counter
CCC(C)NC(=O)CSc1ncccc1C(=O)O (centres undefined)	0	9	7	5.1*	1	-3
Cn1c(CN2CCN(C(=O)Nc3ccc(C(C)(C)C)cc3)CC2)nc2ccccc21	0	14	6	0	.	.
O=C(Nc1nc(-c2ccccc2)cs1)c1ncn[nH]1	-1	-19	47	0	.	.
COC(=O)CN1C(=O)S/C(=C/c2cccc([N+](=O)[O-])c2O)C1=O	0	4	14	5.3*	0	-12
Cc1ccc(-n2c3c(cc(C(=O)Nc4ccc5c(c4)OCCO5)c2=O)C(=O)CCC3)cc1	0	16	10	5.0*	0	1
COC(=O)c1cc2c(=O)n3cc(C)ccc3nc2n(Cc2ccccc2)c1=N	0	10	11	-1	.	.
CC(C)(C)c1ccc(-c2ccc(OCCN3CCOCC3)nc2)cc1	-1	58*	-2	5.8*	-1	4
COCCOC(=O)C1=C(C)NC2=C(C(=O)CC(c3ccc(Cl)cc3)C2)C1c1cccc(OC)c1OC (centres undefined)	0	19	-7	0	.	.
Cc1ccccc1NC(=O)C1CCC(C)(C(=O)O)C1(C)C (centres undefined)	0	-4	2	5.1*	-1	-10
O=C1CCCCCN1CP(=O)(O)C1Cc2ccccc2C1	0	5	15	0	.	.
Oc1ccc(-c2cnn3c(NCc4ccc(F)cc4)ccnc23)cc1	0	-26	6	6.5*	1	2
C=CCN1C(=O)/C(=C/c2ccc(Cl)cc2)C(=O)NC1=S	0	0	5	16*	-1	-12
Cc1ccc(OCCOCCN2CCOCC2)c(C)c1	0	-15	-1	2	.	.
OCCNCCCOc1cccc(Cl)c1Cl	0	70*	11	5.5*!	0	0
O=C(NCCO)/C(=C/c1cccc([N+](=O)[O-])c1)NC(=O)c1cccc(Br)c1	0	0	4	1	.	.
OCCN1CCN(CCCN2c3ccccc3Sc3ccc(Cl)cc32)CC1	0	3	18	4	.	.
CC(=O)n1cc(/C=C2/N=C(c3ccccc3)OC2=O)c2ccccc21	0	5	-9	0	.	.
COc1ccc(C(=O)NC(=S)Nc2ccccc2O)cc1	0	-31	-10	6.8*	0	-3
CCNC(=S)Nc1ccc(Cl)c(S(=O)(=O)N2CCOCC2)c1	0	-2	12	6.6*	-1	-7
Cc1ccc(C)c(OCC(=O)O/N=C(\N)c2ccc(I)cc2)c1	0	3	-14	5.5*	0	-2
COC(=O)c1ccccc1NC(=O)CCSCCC(=O)Nc1ccccc1C(=O)OC	0	1	-4	6.3*	-1	-7
Cn1ccc(C(=O)NCC2Cc3cc(-c4cnccn4)cc(Cl)c3O2)n1 (centres undefined)	0	-1	18	1	.	.

Screens as filed in PubChem BioAssay.
